molecular target: T1, BATF;JUNB (human;human, UniProt Q16520;P17275 1-125;148-347, |); assay: Spec-seq (EMSA and sequencing of bound and unbound bands); 100 nM BATFx-JUNB, 1 uM dsDNA library, 50 mM K acetate, 20 mM Tris-acetate, 10 mM Mg acetate, 100 ug/ml BSA, pH 7.9, 10% glycerol, 30 min on ice; native 9% PAGE at 4 C; low values mean tight binding; details: protein: recombinant;recombinant; tags: N-terminal mCherry-TEV, cleaved off;C-terminal 6His; copies: 1;1; dsDNA, one strand shown
T1 sequence 1: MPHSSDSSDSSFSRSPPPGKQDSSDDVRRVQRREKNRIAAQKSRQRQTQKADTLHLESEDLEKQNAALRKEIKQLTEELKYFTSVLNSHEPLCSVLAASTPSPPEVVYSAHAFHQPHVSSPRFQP
T1 sequence 2: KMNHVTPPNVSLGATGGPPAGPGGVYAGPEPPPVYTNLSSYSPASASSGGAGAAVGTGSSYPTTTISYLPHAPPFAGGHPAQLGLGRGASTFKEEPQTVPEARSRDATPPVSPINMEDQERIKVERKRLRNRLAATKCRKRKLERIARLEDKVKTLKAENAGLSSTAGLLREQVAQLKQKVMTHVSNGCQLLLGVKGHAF
Summary of the method: (§1)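 The protein, at 100 nM, was incubated with 1 μM double-stranded degenerate DNA library for 30 min on ice in NEB Cutsmart buffer with 10% glycerol, then resolved by native 9% PAGE at 4 °C. Excised bound and unbound bands were PCR-barcoded and Illumina-sequenced, and each sequence's relative binding energy in kT is −ln of its bound/unbound read-count ratio.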

Sequence | binding signal
GATAGTCTCATTTTCACCCCGTGAAATGACTAATTTGTTCCATTACAGTATCTGT | -0.506 kT
GATAGTCTCATTTTCACCCCGTGAAAATGGGTCATTGTTCCATTACAGTATCTGT | -0.00523 kT
GATAGTCTCATTTTCACCCCGTGAAATGAGTGAGTTGTTCCATTACAGTATCTGT | -0.103 kT
GATAGTCTCATTTTCACCCCGTGAAATGATGTCATTGTTCCATTACAGTATCTGT | -0.738 kT
GATAGTCTCATTTTCACCCCGTGAAATGAGTCTCTTGTTCCATTACAGTATCTGT | 0.273 kT
GATAGTCTCATTTTCACCCCGTGAAATGACTCCGTTGTTCCATTACAGTATCTGT | 0.0406 kT
GATAGTCTCATTTTCACCCCGTGAAATGACTCATTTGTTCCATTACAGTATCTGT | -0.896 kT
GATAGTCTCATTTTCACCCCGTGAAAGAGAGTCATTGTTCCATTACAGTATCTGT | -0.0937 kT
GATAGTCTCATTTTCACCCCGTGAAATGGCTCATTTGTTCCATTACAGTATCTGT | 0.393 kT
GATAGTCTCATTTTCACCCCGTGAAATGGGTCATTTGTTCCATTACAGTATCTGT | 0.293 kT
GATAGTCTCATTTTCACCCCGTGAAATGGCGTCATTGTTCCATTACAGTATCTGT | -0.631 kT
GATAGTCTCATTTTCACCCCGTGAAATCACTCATTTGTTCCATTACAGTATCTGT | -0.257 kT
GATAGTCTCATTTTCACCCCGTGAAATGTGTCATTTGTTCCATTACAGTATCTGT | -0.52 kT
GATAGTCTCATTTTCACCCCGTGAAATGAGTTATTTGTTCCATTACAGTATCTGT | 0.153 kT
GATAGTCTCATTTTCACCCCGTGAAATGAGTCTGTTGTTCCATTACAGTATCTGT | 0.124 kT
GATAGTCTCATTTTCACCCCGTGAAATGACTGACTTGTTCCATTACAGTATCTGT | -0.088 kT
GATAGTCTCATTTTCACCCCGTGAAAAGGAGTCATTGTTCCATTACAGTATCTGT | -0.134 kT

Sequence | binding signal
GATAGTCTCATTTTCACCCCGTGAAATGAGACAGTTGTTCCATTACAGTATCTGT | 0.654 kT
GATAGTCTCATTTTCACCCCGTGAAATGGAGTCATTGTTCCATTACAGTATCTGT | -0.329 kT
GATAGTCTCATTTTCACCCCGTGAAATGAGCCACTTGTTCCATTACAGTATCTGT | 0.573 kT
GATAGTCTCATTTTCACCCCGTGAAATGACTCTATTGTTCCATTACAGTATCTGT | -0.0428 kT
GATAGTCTCATTTTCACCCCGTGAAAGGGAGTCATTGTTCCATTACAGTATCTGT | -0.148 kT
GATAGTCTCATTTTCACCCCGTGAAACGGAGTCATTGTTCCATTACAGTATCTGT | -0.207 kT
GATAGTCTCATTTTCACCCCGTGAAAGTGGGTCATTGTTCCATTACAGTATCTGT | 0.393 kT
GATAGTCTCATTTTCACCCCGTGAAATGAGTCATTTGTTCCATTACAGTATCTGT | -1.06 kT
GATAGTCTCATTTTCACCCCGTGAAATGAGCCAATTGTTCCATTACAGTATCTGT | 0.591 kT
GATAGTCTCATTTTCACCCCGTGAAATTGTGTCATTGTTCCATTACAGTATCTGT | -0.292 kT
GATAGTCTCATTTTCACCCCGTGAAATGAGACATTTGTTCCATTACAGTATCTGT | 0.216 kT
GATAGTCTCATTTTCACCCCGTGAAAGTCAGTCATTGTTCCATTACAGTATCTGT | -0.0489 kT
GATAGTCTCATTTTCACCCCGTGAAATGACTTCATTGTTCCATTACAGTATCTGT | -0.183 kT
GATAGTCTCATTTTCACCCCGTGAAAACGAGTCATTGTTCCATTACAGTATCTGT | -0.809 kT
GATAGTCTCATTTTCACCCCGTGAAAATGCGTCATTGTTCCATTACAGTATCTGT | -1.01 kT
GATAGTCTCATTTTCACCCCGTGAAATCAGTCATTTGTTCCATTACAGTATCTGT | -0.312 kT

molecular target: T2, BATF2 (bZIP);JUNB (human;human, UniProt Q8N1L9;P17275 1-142;148-347, |); assay: as above; details: protein: recombinant;recombinant; tags: N-terminal mCherry-TEV, cleaved off;C-terminal 6His; copies: 1;1; dsDNA, one strand shown
T2 sequence 1: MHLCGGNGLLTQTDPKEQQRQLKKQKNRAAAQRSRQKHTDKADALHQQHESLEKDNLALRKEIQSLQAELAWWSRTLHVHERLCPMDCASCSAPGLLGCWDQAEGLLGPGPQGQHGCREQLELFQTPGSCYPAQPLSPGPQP
T2 sequence 2: T1 sequence 2
Summary of the method: as §1

Sequence | binding signal
GATAGTCTCATTTTCACCCCGTGAAATGACTAATTTGTTCCATTACAGTATCTGT | 0.0427 kT
GATAGTCTCATTTTCACCCCGTGAAAATGGGTCATTGTTCCATTACAGTATCTGT | 0.62 kT
GATAGTCTCATTTTCACCCCGTGAAATGAGTGAGTTGTTCCATTACAGTATCTGT | 0.64 kT
GATAGTCTCATTTTCACCCCGTGAAATGATGTCATTGTTCCATTACAGTATCTGT | -0.708 kT
GATAGTCTCATTTTCACCCCGTGAAATGAGTCTCTTGTTCCATTACAGTATCTGT | 1.09 kT
GATAGTCTCATTTTCACCCCGTGAAATGACTCCGTTGTTCCATTACAGTATCTGT | 0.724 kT
GATAGTCTCATTTTCACCCCGTGAAATGACTCATTTGTTCCATTACAGTATCTGT | -0.796 kT
GATAGTCTCATTTTCACCCCGTGAAAGAGAGTCATTGTTCCATTACAGTATCTGT | 0.318 kT
GATAGTCTCATTTTCACCCCGTGAAATGGCTCATTTGTTCCATTACAGTATCTGT | 1.11 kT
GATAGTCTCATTTTCACCCCGTGAAATGGGTCATTTGTTCCATTACAGTATCTGT | 0.704 kT
GATAGTCTCATTTTCACCCCGTGAAATGGCGTCATTGTTCCATTACAGTATCTGT | -0.0754 kT
GATAGTCTCATTTTCACCCCGTGAAATCACTCATTTGTTCCATTACAGTATCTGT | 0.442 kT
GATAGTCTCATTTTCACCCCGTGAAATGTGTCATTTGTTCCATTACAGTATCTGT | -0.022 kT
GATAGTCTCATTTTCACCCCGTGAAATGAGTTATTTGTTCCATTACAGTATCTGT | 0.843 kT
GATAGTCTCATTTTCACCCCGTGAAATGAGTCTGTTGTTCCATTACAGTATCTGT | 1.09 kT
GATAGTCTCATTTTCACCCCGTGAAATGACTGACTTGTTCCATTACAGTATCTGT | 0.456 kT
GATAGTCTCATTTTCACCCCGTGAAAAGGAGTCATTGTTCCATTACAGTATCTGT | 0.436 kT

Sequence | binding signal
GATAGTCTCATTTTCACCCCGTGAAATGAGACAGTTGTTCCATTACAGTATCTGT | 1.32 kT
GATAGTCTCATTTTCACCCCGTGAAATGGAGTCATTGTTCCATTACAGTATCTGT | 0.239 kT
GATAGTCTCATTTTCACCCCGTGAAATGAGCCACTTGTTCCATTACAGTATCTGT | 1.34 kT
GATAGTCTCATTTTCACCCCGTGAAATGACTCTATTGTTCCATTACAGTATCTGT | 0.602 kT
GATAGTCTCATTTTCACCCCGTGAAAGGGAGTCATTGTTCCATTACAGTATCTGT | 0.485 kT
GATAGTCTCATTTTCACCCCGTGAAACGGAGTCATTGTTCCATTACAGTATCTGT | 0.313 kT
GATAGTCTCATTTTCACCCCGTGAAAGTGGGTCATTGTTCCATTACAGTATCTGT | 0.822 kT
GATAGTCTCATTTTCACCCCGTGAAATGAGTCATTTGTTCCATTACAGTATCTGT | -0.903 kT
GATAGTCTCATTTTCACCCCGTGAAATGAGCCAATTGTTCCATTACAGTATCTGT | 1.4 kT
GATAGTCTCATTTTCACCCCGTGAAATTGTGTCATTGTTCCATTACAGTATCTGT | -0.0836 kT
GATAGTCTCATTTTCACCCCGTGAAATGAGACATTTGTTCCATTACAGTATCTGT | 1.21 kT
GATAGTCTCATTTTCACCCCGTGAAAGTCAGTCATTGTTCCATTACAGTATCTGT | 0.348 kT
GATAGTCTCATTTTCACCCCGTGAAATGACTTCATTGTTCCATTACAGTATCTGT | 0.172 kT
GATAGTCTCATTTTCACCCCGTGAAAACGAGTCATTGTTCCATTACAGTATCTGT | -0.0168 kT
GATAGTCTCATTTTCACCCCGTGAAAATGCGTCATTGTTCCATTACAGTATCTGT | -0.552 kT
GATAGTCTCATTTTCACCCCGTGAAATCAGTCATTTGTTCCATTACAGTATCTGT | 0.249 kT
